Bioassay records: PubChem BioAssay, National Center for Advancing Translational Sciences (NCATS)
HT1080 IDH1KD tx – kills HT-1080 cells with IDH1 knockdown. HT-1080 IDH1 knockdown viability, ATP luminescence, 48 h. Potency, µM (titrated, usually from 46.1 µM), for inactives: top-dose activity, negative = toxicity, hits mostly cytotoxic. 2% of 360,000 active;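 further: potency means the concentration at half of the fitted maximal effect; 0% = DMSO wells and -100% = cell-free medium wells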
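Luminescent ATP read-out (CellTiter-Glo, 10 min at room temperature) after 48 h compound exposure at 37 °C gave viability of IDH1-knockdown HT-1080 cells. Activity was normalised to DMSO and cell-free wells, then fitted as concentration-response curves.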
DT40 TDP1 CPT – DT40-hTDP1 cell growth loss with CPT | 12% of 420,000 active | AID 686979 | chicken DT40 Tdp1-/-;hTDP1 cells + 20 nM CPT, ATP luminescence, 48 h | Potency, µM (doses to about 46.2 µM), inactives show top-dose activity change, negative = growth inhibition, usual class: inhibitors; further: potency means the concentration at half of the fitted maximal effect; nearly all actives have a fitted effect of over 55% in size
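Cell growth measured by CellTiter-Glo luminescence after a minimum 48 h, 37 C compound exposure with 20 nM CPT in Tdp1-knockout DT40 cells stably expressing hTDP1, seeded 400/well; qHTS titration format.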
DT40 TDP1 no CPT – qHTS for Inhibitors of human tyrosyl-DNA phosphodiesterase 1 (TDP1): qHTS in cells in absence of CPT | Potency, µM (top dose mostly 46.2 µM), for the others: top-dose activity change, negative = growth inhibition, usual class: inhibitors | DT40 Tdp1-/- hTDP1 cells, no CPT, ATP luminescence, 48 h | 15% of 420,000 active; further: potency means the concentration at half of the fitted maximal effect; nearly all actives have a fitted effect of over 55% in size
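DT40 Tdp1-/-;hTDP1 cells, no CPT (DMSO vehicle only), 400 cells/well; compounds pin-transferred; ≥48 hr, 37 °C; CellTiter-Glo 30 min RT dark, luminescence read.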
HT1080NT lethal – kills 2HG-producing HT-1080-NT fibrosarcoma cells | Potency, µM (titrated, usually from 46.1 µM), without a hit: at the top dose activity, negative = less viability, most hits filed as cytotoxic | 1.6% of 360,000 active | HT-1080-NT fibrosarcoma viability, CellTiter-Glo ATP luminescence, 48 h | AID 686970;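 further: NT is the 2HG producing partner of a matched IDH1 knockdown line; potency means the concentration at half of the fitted maximal effect; 0% = DMSO-treated cells and -100% = media-only wells without cells; nearly all actives have a fitted effect of over 55% in size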
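Read-out is CellTiter-Glo luminescence after 10 minutes at room temperature, following 48 hours' compound treatment of HT-1080-NT cells (750 cells/well, RPMI, 5% FBS, 37 degrees C).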
IL-1B inflam inh – inhibitors of inflammasome signaling (IL-1 beta secretion). THP-1 LPS/ATP IL-1B secretion, AlphaLISA, 16 h; stronger effect = lower value. activity change, % at 57.5 µM. 4.7% of 360,000 active. AID 743279; in the data active means activity change below about -50%; inconclusive means mostly about -30% to -49%
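THP-1 cells pretreated 1 hr with compounds (up to 57.5 uM final), then stimulated with LPS (250 ng/mL final) plus ATP (1.25 mM final); secreted IL-1B measured by AlphaLISA after 16 hr, decreased signal indicating inhibition.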
* hit, by the source's call; ? = inconclusive; / = not tested or not shown; [ ] = another dose, or the depositor's remark. Hits are enriched below; roughly 19% of the tested compounds scored in any of these assays. Unless noted, the call rests on the fitted dose curve; in most records, active means well fitted curve in the direction sought with a large enough effect; inconclusive means small, poorly fitted or top-dose-only effect, or another doubt; inactive means no such curve, though single readings can be large; an effect the other way counts as inactive or inconclusive. Unless noted, on the % scale 0 is the no-effect control and ±100 the full control effect.

SMILES	HT1080 IDH1KD tx	DT40 TDP1 CPT	DT40 TDP1 no CPT	HT1080NT lethal	IL-1B inflam inh
O=[N+]([O-])c1ncccc1OCc1ccc(-c2ccccc2)cc1	-11.3%	?	16.4µM*	-20.7%	-55.6*
CCOC(=O)C1CCCCN1C(=O)CCc1c(C)nc2cc(-c3ccccc3)nn2c1C (configuration not stated)	11.4%	3.66µM*	4.11µM*	12.7%	37.6
Cc1cccc(COC[C@H](Cc2ccccc2)N2CCN(C(=O)c3cccc(Cl)c3)CCC2=O)c1	?	?	?	-29.6%	-8.4
CN1OC[C@@H]2CN(C(=S)Nc3ccc(C#N)cc3)[C@H](c3ccc(N4CCCCC4)cc3)C[C@@H]21	0.5%	-2.9%	-1.5%	0.8%	0.0
CCOc1ccc(OCC)c(NC(=O)C(NS(=O)(=O)c2cccs2)c2ccccc2)c1 (configuration not stated)	/	-21.5%	?	/	/
CC(=O)NC1C(O)C[C@@](O)(C(=O)O)OC1[C@@H](O)C(O)CO (some centres not stated)	/	-1.5%	-8.2%	/	/
Cc1ccc(NC(=O)c2cn(CCC#N)nc2-c2cccs2)c([N+](=O)[O-])c1	-11.1%	?	11.6µM*	-2.6%	0.0
CC(=O)c1cccc(OCCCOc2cccc3cccnc23)c1	-0.8%	?	16.4µM*	-19.0%	-23.1
C=C(C)c1cccc(C(C)(C)NC(=O)N2CCCC(C)C2)c1 (configuration not stated)	-7.0%	23.1µM*	?	-7.3%	13.3
COc1cc(C(=O)NCC(c2ccccc2)N(C)C)ccc1OCc1c(C)noc1C (configuration not stated)	?	16.4µM*	?	-20.1%	5.2
CCCc1nc(C)c2c(=O)[nH]c(-c3cc(S(=O)(=O)N4CCN(CC)CC4)ccc3OCC)nn12	-11.4%	-2.3%	?	0.6%	-13.4
COc1cccc(CNc2nc(Cl)nc3nc[nH]c23)c1	/	15.8µM*	7.94µM*	/	/
O=C(Nc1csnn1)OCc1ccccc1	9.1%	-18.1%	-22.4%	-3.5%	-7.4
CC1CC(=O)N(C)c2cc([N+](=O)[O-])ccc2N1 (configuration not stated)	5.7%	0.9%	5.1%	11.1%	-1.7
Cc1ccc(C2C3=C(CC(C)(C)CC3=O)N=C3c4ccccc4C(=O)C32)cc1 (configuration not stated)	?	?	18.4µM*	-26.0%	-53.0*
CCN1CCN(S(=O)(=O)c2cc(OCC(=O)NC3CCCCC3)c(C)cc2Cl)CC1	-0.5%	23.1µM*	?	-3.9%	?
CC12CCC(C(=O)N3CCN(Cc4ccccc4)CC3)(OC1=O)C2(C)C (configuration not stated)	-1.8%	-11.5%	-18.1%	6.7%	-12.6
CC(C)(C)c1cc(N)n2nc(C(C)(C)C)cc2n1	0.1%	-21.6%	-1.1%	9.7%	5.5
COC(=O)C1C(OC)=CC(=O)C2CCCCC21 (configuration not stated)	14.1%	-5.1%	-1.3%	18.1%	19.0
O=C(Nc1cccc(-c2nc3ncccc3o2)c1)c1cc2ccccc2o1	-13.5%	20.6µM*	23.1µM*	-17.4%	25.2
COc1ccc(OC)c(NC(=S)NCCSc2ccc(C)cc2)c1	-0.4%	?	16.4µM*	5.2%	-10.1
O=C(Nc1cc(-c2cccc(Cl)c2)nn1-c1ccccc1)c1ccccc1F	/	16.4µM*	?	/	/
CCOC(=O)c1ccc(N2CN(CCc3ccccc3)CNC2=S)cc1	0.5%	16.4µM*	?	10.1%	-10.1
CCCOc1ccc(C(=O)NCC2OCCc3ccccc32)cc1OC (configuration not stated)	-0.5%	0.4%	?	10.2%	-16.6
Cc1cccc(NC(=O)COC(=O)c2nn(C)c(=O)c3ccccc23)c1C	-4.6%	-23.5%	-1.0%	0.5%	8.8
SMILES	HT1080 IDH1KD tx	DT40 TDP1 CPT	DT40 TDP1 no CPT	HT1080NT lethal	IL-1B inflam inh
Nc1ccc(C(=O)NN2C(=O)[C@H](Cl)C2c2ccc(Cl)cc2)cc1 (some centres not stated)	18.4µM*	3.66µM*	3.66µM*	?	-103.6*
O=C(C[n+]1cc(-c2ccc(Cl)cc2)n2c1CCCCC2)c1ccccc1	-14.0%	6.51µM*	6.51µM*	-6.5%	-61.7*
O=C(Cn1c(=O)n(-c2ccc(F)cc2)c(=O)c2sccc21)c1ccccc1	0.9%	-7.8%	-7.6%	-4.2%	-26.9
CCN(C[C@H]1N[C@@](CC)(C(=O)OC)[C@H]2C(=O)N(Cc3ccccc3)C(=O)[C@@H]12)S(=O)(=O)c1ccc(F)cc1	4.2%	?	20.6µM*	2.0%	-15.7
Cc1c(C(=O)N2c3ccccc3Sc3ccccc32)cccc1[N+](=O)[O-]	-30.4%	?	25.9µM*	-21.4%	-13.5
CCN(CC(=O)Nc1c(F)cccc1F)C(=O)c1cc(-c2cccs2)nn1-c1ccccc1	0.9%	?	18.4µM*	8.4%	-13.4
Cc1csc(SCC(=O)NC(=O)C2CCCCC2)n1	-4.0%	-13.2%	-3.3%	-5.0%	-1.2
O=C(c1ccc(Br)cc1)N(Cc1ccco1)c1ccccn1	/	0.5%	?	/	/
CC(C)(C)OC(=O)NCCCC[C@H](NC(=O)c1nc[nH]c1C(=O)N1CCN(C(=O)OC(C)(C)C)CC1)C(=O)OC(C)(C)C	-7.8%	?	23.1µM*	-2.4%	-7.6
COc1ccc(N2CSC3=C(C#N)C(c4cc(OC)ccc4OC)CC(=O)N3C2)c(OC)c1 (configuration not stated)	0.7%	?	?	0.0%	51.7
CC(=O)NC(=O)COC(=O)/C=C/c1c(C)nn(Cc2c(Cl)cccc2Cl)c1Cl	-0.8%	-20.3%	?	-0.8%	28.1
Cc1cc(C)c2oc(C(=O)Nc3c(C(=O)c4ccc(F)cc4)oc4ccccc34)cc(=O)c2c1	/	-8.5%	?	/	/
COc1ccc(CNC(=O)COC(=O)CN2C(=O)COc3ccccc32)cc1	13.7%	3.1%	-5.9%	15.8%	8.7
Cc1ccc(S(=O)(=O)N2C[C@H]3C(=O)C[C@@H]4C(=O)N(c5ccccc5)C(=O)[C@@H]4[C@@H]3C[C@H]2c2cccc(Cl)c2)cc1	9.5%	-14.8%	-28.3%	6.4%	-1.9
S=C(Nc1ccc(Br)cc1)N1CCN(c2ccccn2)CC1	-5.1%	-28.7%	-10.6%	-19.9%	14.8
Cn1c(=O)[nH]c(=O)c2[nH]c(CN3CCN(Cc4ccccc4)CC3)nc21	3.2%	12.7%	0.1%	-2.3%	-13.3
Cc1cc(C(c2ccc(O)cc2)c2cc(C)c(O)cc2C)c(C)cc1O	?	?	-5.1%	?	-81.8*
COC(=O)c1[nH]c(=O)c2ccccc2c1O	17.8%	2.59µM*	0.4%	20.0%	-1.3
CSCCC(NC(=O)c1ccccc1C)C(=O)O (configuration not stated)	8.5%	8.9%	3.9%	12.1%	-2.9
CCOC(=O)c1c(C)nc2c(c1-c1ccc(OC)c(OC)c1)C(=O)c1ccccc1-2	6.3%	23.1µM*	?	-7.2%	0.9
COc1ccc(C(C)=O)cc1COc1cccnc1[N+](=O)[O-]	?	?	16.4µM*	-20.3%	-2.4
